Screens (PubChem)
Compounds with a hit are over-represented: about 4.1% of the library has one in this group of screens.
ssDAF-12 act: S. stercoralis DAF-12 nuclear receptor activators, primary screen, cell-based, luminescence, HEK293, GRIP1 co-expression, lit1-tk-luc. Nuclear hormone receptor DAF-12 (Strongyloides stercoralis). HEK293 ssDAF-12/GRIP1 lit1-tk-luc reporter; % of 3 µM dafachronic acid response. activation, % at 6.8 µM. 370,000 tested, 1% active;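 active = activation above the mean over all tested compounds plus 3 SD, cut at about 0.9% in these data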;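 note: 0% = DMSO-only wells and 100% = 3 µM delta7-dafachronic acid wells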
hcDAF-12 act: H. contortus DAF-12 nuclear receptor activators, primary screen, cell-based, luminescence, HEK293, lit1-tk-luc reporter; HEK293 hcDAF-12 lit1-tk-luc reporter; 0% DMSO, 100% Δ7-dafachronic acid; activation, % at 6.8 µM; 370,000 tested, 1.4% active; AID 652067, 2013;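 active = activation above the mean of all tested compounds plus 3 SD, cut at about 5.5% in these data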;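 note: 100% = response to 3 µM Δ7-dafachronic acid high control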
hgDAF-12 ag: H. glycines DAF-12 receptor agonists, primary screen, cell-based, luminescence, HEK293, GAL4 fusion, UAS-luciferase. 370,000 tested, 1.8% active. activation, % at 6.8 µM. HEK293 GAL4-hgDAF12 UAS-luciferase reporter, agonist luminescence; normalized to butyrate control. AID 687014, 2013;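 active = activation above a cutoff set at the mean of all screened compounds plus 3 SD, cut at about 10% in these data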;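 note: 0% = DMSO wells and 100% = sodium butyrate wells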
DAX1 inh-1: DAX1 (NR0B1) inhibitors, primary screen, cell-based, HEK293, Gal4-DAX1, luciferase luminescence; AID 504766, 2011; 340,000 tested, 0.99% active; inhibition, % at 6.75 µM; Nuclear receptor subfamily 0 group B member 1 (Homo sapiens), P51843; HEK293 Gal4-DAX1 luciferase reporter;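 active = inhibition above the mean over all tested compounds plus 3 SD, cut at about 4.2% in these data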;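 note: 0% = DAX1-transfected cells with DMSO and 100% = empty-vector control cells with DMSO; inhibition shows as a rise in luminescence from relieved DAX1 repression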
Target sequence (P51843 207-470 limits assumed): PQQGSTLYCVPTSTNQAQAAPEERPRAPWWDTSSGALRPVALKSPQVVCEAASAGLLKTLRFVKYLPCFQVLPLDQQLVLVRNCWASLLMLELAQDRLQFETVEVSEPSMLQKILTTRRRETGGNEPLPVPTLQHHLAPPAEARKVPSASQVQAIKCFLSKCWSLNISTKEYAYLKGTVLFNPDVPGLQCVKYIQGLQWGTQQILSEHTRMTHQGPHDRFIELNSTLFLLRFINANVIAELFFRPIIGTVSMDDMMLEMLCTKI
DAX1 inh-2: DAX1 (NR0B1) inhibitors on StAR promoter, primary screen, cell-based, luminescence, SF-1 (NR5A1), full-length DAX-1; HEK293T StAR-luciferase reporter, SF-1/DAX-1 repression relief; inhibition, % at 6.8 µM; 370,000 tested, 1.1% active;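 active = inhibition above the mean over all tested compounds plus 3 SD, cut at about 3.6% in these data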;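 note: 0% = DAX-1 cells with DMSO and 100% = cells lacking DAX-1 with DMSO; higher inhibition means more luminescence from relief of DAX-1 repression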
Numbers without * were called inactive.

How did COCC(C)N=C1NN=C(c2ccc(NC(C)=O)cc2)CS1 (stereo not drawn) do in these assays?
ssDAF-12 act: -1; hcDAF-12 act: 0; hgDAF-12 ag: 5; DAX1 inh-1: 0; DAX1 inh-2: -1

Results for COC(=O)c1c(NC(=O)CN2CCN(c3ccccc3Cl)CC2)sc(C)c1C ?
ssDAF-12 act: 1.1*; hcDAF-12 act: 4; hgDAF-12 ag: -2; DAX1 inh-1: 2; DAX1 inh-2: -1

What do the screens show for `O=C(COC(=O)c1cccc(Cl)c1Cl)NCc1cccs1`?
ssDAF-12 act: -1; hcDAF-12 act: -2; hgDAF-12 ag: -2; DAX1 inh-1: 1; DAX1 inh-2: 0

What do the screens show for `Cc1ccc(-c2nc3ccccc3n2C)o1`?
ssDAF-12 act: 0; hcDAF-12 act: 4; hgDAF-12 ag: 11*; DAX1 inh-1: 1; DAX1 inh-2: 3.8*

How did COc1ccc(C(=O)Nc2nc3ccc(OC)cc3s2)cc1 do in these assays?
ssDAF-12 act: -1; hcDAF-12 act: 1; hgDAF-12 ag: 8; DAX1 inh-1: 2; DAX1 inh-2: 1

Results for Nc1[nH]c(C(=O)c2ccccc2)c(-c2ccc(Cl)cc2Cl)c1C(=O)c1cccs1 ?
ssDAF-12 act: -1; hcDAF-12 act: -1; hgDAF-12 ag: 0

What do the screens show for `C/C(=N\OCc1ccc(C#N)cc1)c1ccccc1`?
ssDAF-12 act: -1; hcDAF-12 act: 1; hgDAF-12 ag: 11*; DAX1 inh-1: 4; DAX1 inh-2: 0

How did Cc1nn(C)cc1/C=C/C(=O)c1ccc(O)cc1 do in these assays?
ssDAF-12 act: -1; hcDAF-12 act: 3; hgDAF-12 ag: 11*; DAX1 inh-1: 1; DAX1 inh-2: 2

How did Cc1ccc(/C=N/OC(=O)c2c(C)noc2-c2snnc2C)cc1 do in these assays?
ssDAF-12 act: -1; hcDAF-12 act: 0; hgDAF-12 ag: 0; DAX1 inh-1: 5.7*; DAX1 inh-2: 0

Results for COc1ccc(-n2c(SCC(=O)Nc3cccc4ccccc34)nnc2-c2ccco2)cc1 ?
ssDAF-12 act: -1; hcDAF-12 act: -1; hgDAF-12 ag: 1; DAX1 inh-2: -1

How did COC(=O)[C@@]12CCCCC3=C1N(CCC3)C(=O)[C@H]2CC(=O)NCc1cccc(C(F)(F)F)c1 do in these assays?
ssDAF-12 act: -1; hcDAF-12 act: -2; hgDAF-12 ag: 3; DAX1 inh-2: -2

What do the screens show for `CCCCN(CC)CCNC(=O)c1cc2c(=O)n(C)c3ccccc3c2n1C`?
ssDAF-12 act: -1; hcDAF-12 act: 5; hgDAF-12 ag: 3; DAX1 inh-1: 3; DAX1 inh-2: 2

Results for Cc1noc(C)c1C(=O)OCC(=O)/C=C1/N(C)c2ccccc2C1(C)C ?
ssDAF-12 act: -1; hcDAF-12 act: -1; hgDAF-12 ag: 4; DAX1 inh-1: 5.9*; DAX1 inh-2: 0

How did O=C(OCCN1CCN(C2CN(Cc3cn(Cc4cccc(F)c4)nn3)S(=O)(=O)C2)CC1)c1cc2ccccc2o1 (stereo not drawn) do in these assays?
ssDAF-12 act: -1; hcDAF-12 act: 0; hgDAF-12 ag: 2; DAX1 inh-2: 0

Results for C=C(C)CNC(=O)CCc1nnc(Cc2cccc(C(F)(F)F)c2)o1 ?
ssDAF-12 act: 1.0*; hcDAF-12 act: 2; hgDAF-12 ag: 10; DAX1 inh-1: 1; DAX1 inh-2: 1

How did Clc1cccc(-c2csc(Nc3cccnc3)n2)c1 do in these assays?
ssDAF-12 act: 0; hcDAF-12 act: 5.8*; hgDAF-12 ag: 5; DAX1 inh-1: 1; DAX1 inh-2: 0

How did CC(C)(C)c1ccc(-c2nc(-c3ccncc3)no2)cc1 do in these assays?
ssDAF-12 act: 0; hcDAF-12 act: 2; hgDAF-12 ag: 6; DAX1 inh-1: 2; DAX1 inh-2: 3.7*

How did O=C(O)c1ccc2c3n(nc2c1)-c1ccc(Cl)cc1CO3 do in these assays?
ssDAF-12 act: 0; hcDAF-12 act: 1; hgDAF-12 ag: 6; DAX1 inh-2: 0

Results for CCC(=O)Nc1ccc(C(=O)N/N=C/c2ccccc2[N+](=O)[O-])cc1 ?
ssDAF-12 act: -1; hcDAF-12 act: -1; hgDAF-12 ag: 5; DAX1 inh-1: -1; DAX1 inh-2: 1
